{
  "source": "PubChem BioAssay (NCATS)",
  "note": "The source made the active and inactive calls. The call rests on the fitted dose curve; in most records, active means well fitted curve in the direction sought with a large enough effect; inconclusive means small, poorly fitted or top-dose-only effect, or effect the other way, or another doubt; inactive means no such curve, though single readings can be large or run the other way.",
  "data": [
    {"experiment": "qHTS of Nrf2 Activators: LOPAC Validation (AID 624149)", "conditions": "Nrf2/ARE reporter cell assay; series mostly up to 46.1 µM", "from_the_text": "Many diseases have some form of oxidative stress injury and ties to inflammation, causing a host of problems for the patient. The antioxidant response element (ARE) plays an important role in alleviating the harmful effects of oxidative stress. The antioxidant response element (ARE) is a transcriptional regulatory element involved in the activation of genes coding for a number of antioxidant proteins and detoxifying enzymes. These enzymes work in concert to protect tissues from oxidative insults and chemical toxicities in human hepatocytes and immune cells. The protective effects of ARE activation are primarily triggered through Nrf2 (NF-E2-related factor) binding to and activating AREs. It is known that Nrf2 controls the production of over 250 antioxidant and detoxification proteins (Hu et al., 2006), thereby protecting tissues by increasing cellular antioxidant content and suppressing inflammatory signaling pathways. The transcription factor Nrf2 is a central link between oxidative chemicals, such as phenolic antioxidants and electrophilic compounds, and the activation of ARE. Nrf2 levels are constitutively low as a consequence of its interaction with Keap1, which targets its degradation (Zipper and Mulcahy, 2002). Electrophiles react with key cysteine residues in Keap1, releasing Nrf2 and allowing its translocation to the nucleus. Once within the nucleus, Nrf2 complexes with coactivators such as p300, and binds to the AREs to induce gene transcription of cytoprotective enzymes, resulting in the prevention of toxicity. Activation of Nrf2 protects tissues by increasing cellular antioxidant content and suppressing inflammatory signaling pathways. Identifying novel and potent Nrf2 activators by using the AREc32 cell line to detect ARE activation by small molecules will lead to the identification and development of probes to study protective pathways in multiple tissues. These specific probes are essential to study the ARE pathway, and eventually to determine whether this pathway does activate genes that could protect against a host of diseases, including cardiovascular diseases, obesity, diabetes, Alzheimer's, and Parkinson's disease.\nThis project's aim is to identify novel and potent Nrf2 activators by using the AREc32 cell line to detect ARE activation by small molecules, which will lead to the identification and development of probes to study the ARE pathway.\nNIH Chemical Genomics Center [NCGC]\nNIH Molecular Libraries Probe Centers Network [MLPCN]\nAssay Submitter (PI): Curtis Klaassen, University of Kansas Medical Center\n5 uL of 1000 cells/well of AREc32_Fluc cells are seeded into 1536-well plate in OPTI-MEM medium with 5% FBS. The plates are incubated overnight at 37 deg C with 5% CO2. Then through pin tool transfer, 23 nL of compounds are added to each well before a 24 hr incubation at 37 deg C with 5% CO2. After the addition of 2.5 uL of Steady-Glo. the plates are kept at RT for 30 min, before they are read on the ViewLux", "values": [
      {"smiles": "C[C@@H](CN1CCC(Cc2ccccc2)CC1)[C@@H](O)c1ccc(O)cc1", "outcome": "inactive"},
      {"smiles": "C[N+]1(C)C2CC(OC(=O)[C@H](CO)c3ccccc3)CC1C1OC12", "note": "(stereo not given in full)", "outcome": "inactive"},
      {"smiles": "O=c1[nH]c2cc([N+](=O)[O-])c([N+](=O)[O-])cc2[nH]c1=O", "outcome": "inactive"},
      {"smiles": "C=CC(=O)c1ccc(CCCCCC)cc1", "outcome": "inactive"},
      {"smiles": "CN(C)c1nc2c(Br)c(Br)c(Br)c(Br)c2[nH]1", "outcome": "inactive"},
      {"smiles": "Nc1nc(Cl)nc2c1ncn2[C@@H]1O[C@H](CO)[C@@H](O)[C@H]1O", "outcome": "inactive"},
      {"smiles": "O=C(c1ccc(Cl)cc1)N1CCN(c2ccc([N+](=O)[O-])c3ncccc23)CC1", "outcome": "inactive"},
      {"smiles": "CN(C)c1nc(N)c(C(=O)N=C(N)N)nc1Cl", "outcome": "inactive"},
      {"smiles": "Fc1cccc(/C=N/N=C/c2cccc(F)c2)c1", "outcome": "inactive"},
      {"smiles": "O=C(O)CC1CCCc2ccccc2C1O", "note": "(stereo not given)", "outcome": "inactive"},
      {"smiles": "Cc1cc(NC2CCCCC2)nc(-n2nc(C)cc2C)n1", "outcome": "inactive"},
      {"smiles": "N.N.N.N.N.N.N.N.N.N.N.N.N.N.O.O.[Ru+4].[Ru+5].[Ru+5]", "outcome": "inactive"},
      {"smiles": "C#C[C@]1(O)CC[C@H]2[C@@H]3CCC4=Cc5oncc5CC4(C)[C@H]3CCC21C", "note": "(stereo not given in full)", "outcome": "inactive"},
      {"smiles": "O=C(c1ccc(OCCCc2cnc[nH]2)cc1)C1CC1", "outcome": "inactive"},
      {"smiles": "Cc1ccc(C(=O)O[C@H](C(=O)O)[C@@H](OC(=O)c2ccc(C)cc2)C(=O)O)cc1", "note": "(tested in a mixture with another compound)", "outcome": "inactive"},
      {"smiles": "CNCC[C@H](Oc1ccc(C(F)(F)F)cc1)c1ccccc1", "outcome": "inactive"},
      {"smiles": "NO", "outcome": "inactive"},
      {"smiles": "Cn1c(=O)c2[nH]c(-c3ccccc3)nc2n(C)c1=O", "outcome": "inactive"},
      {"smiles": "CCCCCCCCCCCCCCCCCCNC(=O)OCC(COP(=O)([O-])OCC[n+]1ccsc1)OC", "note": "(stereo not given)", "outcome": "inactive"},
      {"smiles": "COc1ccccc1CNCCCCCCNCCCCCCCCNCCCCCCNCc1ccccc1OC", "outcome": "inactive"},
      {"smiles": "NCCCCCCCCCCN", "outcome": "inactive"},
      {"smiles": "CN1CCc2cccc3c2C1Cc1ccc(O)c(O)c1-3", "note": "(stereo not given)", "outcome": "inactive"},
      {"smiles": "CNC(=O)[C@H]1O[C@@H](n2cnc3c(NCc4cccc(I)c4)ncnc32)[C@H](O)[C@@H]1O", "outcome": "inactive"},
      {"smiles": "OC[C@H]1O[C@@H](n2cnc3c(Nc4ccccc4)ncnc32)[C@H](O)[C@@H]1O", "outcome": "inactive"},
      {"smiles": "S=C(S)OC1CC2CC1C1CCCC21", "note": "(stereo not given)", "outcome": "inactive"},
      {"smiles": "Cc1nc2sccn2c(=O)c1CCN1CCC(=C(c2ccccc2)c2ccc(F)cc2)CC1", "outcome": "inactive"},
      {"smiles": "O=C(Nc1cccc(C(=O)Nc2ccc(S(=O)(=O)O)c3cc(S(=O)(=O)O)cc(S(=O)(=O)O)c23)c1)Nc1cccc(C(=O)Nc2ccc(S(=O)(=O)O)c3cc(S(=O)(=O)O)cc(S(=O)(=O)O)c23)c1", "outcome": "inactive"},
      {"smiles": "C[N+](C)(C)CCOP(=O)(O)OP(=O)([O-])OC[C@H]1O[C@@H](n2ccc(N)nc2=O)[C@H](O)[C@@H]1O", "outcome": "inactive"},
      {"smiles": "CCCCCCCCCCCCCCCC(=O)NCC(COP(=O)([O-])OCC[N+](C)(C)C)OCC", "note": "(stereo not given)", "outcome": "inactive"},
      {"smiles": "CC(C)ON([C@@H](C(=O)NO)C(C)C)S(=O)(=O)c1ccc(-c2ccccc2)cc1", "outcome": "inactive"},
      {"smiles": "CC1OC1P(=O)(O)O", "note": "(stereo not given)", "outcome": "inactive"},
      {"smiles": "O=C(O)[C@@H]1C[C@@H](C(=O)O)N1", "outcome": "inactive"},
      {"smiles": "CC(C)Cc1ccc([C@H](C)C(=O)O)cc1", "outcome": "inactive"},
      {"smiles": "CN1CCc2ccccc2Cc2[nH]c3ccccc3c2CC1", "outcome": "inactive"},
      {"smiles": "O=c1[nH]c2cc(C(F)(F)F)ccc2n1-c1cc(C(F)(F)F)ccc1O", "outcome": "inactive"},
      {"smiles": "CO/N=C(\\C(=O)N[C@@H]1C(=O)N2C(C(=O)O)=C(COC(C)=O)CS[C@H]12)c1csc(N)n1", "outcome": "inactive"},
      {"smiles": "NCCNC(=O)c1ncsc1-c1cccc(F)c1", "outcome": "inactive"},
      {"smiles": "NC(=S)c1ccc[n+]([C@@H]2O[C@@H](COP(=O)([O-])OP(=O)(O)OC[C@H]3O[C@@H](n4cnc5c(N)ncnc54)[C@H](OP(=O)(O)O)[C@@H]3O)C(O)C2O)c1", "note": "(stereo not given in full)", "outcome": "inactive"},
      {"smiles": "CN(C)CCC(c1ccc(Cl)cc1)c1ccccn1", "note": "(stereo not given)", "outcome": "inactive"},
      {"smiles": "O=C(O)c1cc([N+](=O)[O-])ccc1NCCCc1ccccc1", "outcome": "inactive"}
    ]}
  ]
}
